p97 ATPase inh – blocks human p97 ATPase activity; recombinant p97 ATPase, Kinase-Glo ATP luminescence, 3 h; P55072; AID 1481; inhibition, % at 8 µM; 220,000 tested, 0.42% active; in the data active means inhibition above about 15%
Target sequence (P55072 whole entry, looked up): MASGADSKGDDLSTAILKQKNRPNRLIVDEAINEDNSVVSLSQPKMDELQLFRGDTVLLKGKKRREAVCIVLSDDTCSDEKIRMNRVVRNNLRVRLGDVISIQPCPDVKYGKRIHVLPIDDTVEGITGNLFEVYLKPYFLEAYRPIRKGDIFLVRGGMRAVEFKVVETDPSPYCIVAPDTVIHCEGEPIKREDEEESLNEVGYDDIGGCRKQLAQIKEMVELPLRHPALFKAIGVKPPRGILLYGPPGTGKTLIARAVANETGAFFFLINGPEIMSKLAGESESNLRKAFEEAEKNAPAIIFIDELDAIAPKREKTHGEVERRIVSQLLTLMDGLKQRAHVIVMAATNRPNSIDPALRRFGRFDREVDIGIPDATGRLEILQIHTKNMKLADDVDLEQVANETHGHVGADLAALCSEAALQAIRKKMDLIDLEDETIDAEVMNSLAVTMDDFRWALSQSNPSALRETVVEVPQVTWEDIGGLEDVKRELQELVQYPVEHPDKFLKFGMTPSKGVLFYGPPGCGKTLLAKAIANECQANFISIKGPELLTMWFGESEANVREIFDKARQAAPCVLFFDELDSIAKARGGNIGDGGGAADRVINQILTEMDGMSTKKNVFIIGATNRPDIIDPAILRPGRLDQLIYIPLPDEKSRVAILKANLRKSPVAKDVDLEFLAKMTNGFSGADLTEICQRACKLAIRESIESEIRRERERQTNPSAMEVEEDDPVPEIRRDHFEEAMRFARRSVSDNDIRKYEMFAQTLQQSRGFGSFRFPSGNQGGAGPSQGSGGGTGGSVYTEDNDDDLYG
HCT116 bCat-KO – beta-catenin-lacking colon tumor cell growth suppression; HCT116 beta-catenin knockout viability, CellTiter-Glo, 60 h; active compounds read low; 140,000 tested, 1.5% active; viability, % at 10 µM;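 active means viability at or under a set limit, the compound median less 4 SD, cut at about 6% in these data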
HCT116 PTEN-null – growth suppressors of cells with PTEN tumor suppressor deletion | HCT116 PTEN-null viability, CellTiter-Glo, 60 h; active compounds read low | viability, % at 10 µM | 140,000 tested, 1.2% active | AID 827;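 active means viability at or below a set limit, 4 SD under the median of all tested compounds, cut at about 3.7% in these data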;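 further: PTEN knockout HCT116 line with beta catenin targeted HCT116 as companion control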
Insulin prom inh – TRM-6 insulin promoter activity inhibition | TRM-6 cells (human fetal islet line), insulin promoter-eGFP reporter, imaging; reporter expression induced with tamoxifen | inhibition, % at 2 µM | 130,000 tested, 0.9% active | AID 1273;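 active means inhibition above the mean plus 3 SD, with well images judged a real hit on visual review, cut at about 60% in these data, passing the limit was not always enough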
ROMK mod – modulates human ROMK potassium channel activity. P48048. Tet-inducible ROMK, thallium flux fluorescence; actives lie on both sides. B-score at 10 µM. 130,000 tested, 2% active. AID 1918;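 active means signal ratio slope over the read window, or its plate-corrected B-score, at least 3 SD from the plate mean, either direction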;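 further: B-score of the F/F0 ratio slope over 7 to 12 s after thallium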
L major viab – reduces viability of Leishmania major promastigotes; resazurin fluorescence viability; inhibition, % at 10 µM; 200,000 tested, 9% active; AID 1063; in the data active means inhibition above about 50%;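 further: promastigotes grown with compound for 44 hours at 28 °C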
Numbers stand for hits; – = inactive; · = no result shown. Hits are enriched below; roughly 10% of the tested compounds scored in any of these assays.

SMILES	p97 ATPase inh	HCT116 bCat-KO	HCT116 PTEN-null	Insulin prom inh	ROMK mod	L major viab
COc1ccc(C)cc1NC(=O)NC1CCN(Cc2ccccc2)CC1	–	–	–	–	·	65
Cc1ccccc1NC(=S)N/N=C/C(C)c1ccccc1 (stereo unspecified)	–	·	·	–	–	97
O=C(CCN1CCN(c2ccccc2)CC1)Nc1ccc(OCc2ccccc2)cc1	–	–	–	–	–	–
O=C(COC(=O)CN1C(=O)C2CCCCC2C1=O)Nc1ccc(S(=O)(=O)N2CCOCC2)cc1 (stereo unspecified)	–	–	–	–	–	56.6
Cc1c(N=Cc2ccco2)c(=O)n(-c2ccccc2)n1C	–	–	–	·	·	–
COc1ccc(NS(=O)(=O)c2cc(NC(=O)c3cnccn3)ccc2OC)cc1Br	–	·	·	·	–	95
O=C(Cc1ccc(-n2c(=O)c3ccccc3n(Cc3ccccc3F)c2=O)cc1)NCC1CCCO1 (stereo unspecified)	–	–	–	–	–	99
Cn1c(NCc2cc(Br)ccc2O)nc2ccccc21	–	–	–	·	·	–
O=C(NCCCN1CCOCC1)c1ccc(Br)cc1Br	–	·	·	–	–	81
Cc1ccccc1NS(=O)(=O)c1cc(C(=O)Nc2ccccc2-c2ccccc2)ccc1Cl	–	–	–	–	·	–
O=C(Cc1cccc2ccccc12)NCC1CCCO1 (stereo unspecified)	–	–	–	–	·	–
OC1CCN(Cc2cccc(Oc3ccccc3)c2)CC1	–	–	–	–	·	100
O=C(/C=C\c1ccc2c(c1)OCO2)Nc1c2c(nn1-c1ccc(Cl)cc1)CSC2	–	–	–	–	–	95
COc1cc(OC)c(OC)cc1CN1CCN(Cc2ccc(SC)cc2)CC1	–	·	·	·	–	95
O=C1c2ccccc2C(=O)N1CCCc1c[nH]c2ccc(Cl)cc12	–	–	–	–	–	–
CCc1cccc(C)c1NC(=S)NCc1ccc2[nH]c(C)cc2c1	–	–	–	71	–	93
CN(C)c1ccc(N=Nc2ccccc2C(=O)OCC(=O)NCC2CCCCC2)cc1	–	–	–	–	–	97.0
CC(=O)Nc1ccc(C(=O)N/N=C/c2ccccc2OCc2ccccc2)cc1	–	·	·	·	–	–
Cc1c(Cl)cccc1NC(=O)CCC(=O)NNC(=O)c1ccccc1Cl	–	–	–	·	–	–
CC(=O)N/N=C(\C)c1ccc2c(c1)OCCO2	–	·	·	·	–	–
COc1ccccc1NC(=O)Oc1ccc(NC(=O)c2ccco2)cc1	–	–	–	–	–	52
O=C(NCCCN1CCc2ccccc2C1)Nc1ccc(Br)cc1	–	–	–	–	–	95.0
CCOC(=O)C1C(=O)CC(C)(O)C(C(=O)OCC)C1c1ccc(OCC)cc1 (stereo unspecified)	–	–	–	–	·	–
O=C(Nc1ccccc1Br)C1CC(=O)N(c2ccc3c4c(cccc24)CC3)C1 (stereo unspecified)	–	–	–	–	·	62
CSc1cccc(NC(=S)N(CCC(C)C)C(C)c2ccncc2)c1 (stereo unspecified)	–	·	·	·	·	·
SMILES	p97 ATPase inh	HCT116 bCat-KO	HCT116 PTEN-null	Insulin prom inh	ROMK mod	L major viab
CCN(CC(=O)NCc1cccs1)c1ccc(S(=O)(=O)N2CCN(C)CC2)cn1	–	·	·	·	·	·
COc1ccc2cnn(CCOc3cc(C)ccc3C(C)C)c(=O)c2c1OC	–	–	–	–	–	95
COc1cccc(CN(Cc2cccnc2)S(=O)(=O)c2ccc(-n3cnnn3)c(C)c2)c1	–	–	–	·	·	99.6
COc1ccc(/C=C/C(=O)NC2CCCCCCC2)cc1S(=O)(=O)N1CCOCC1	–	–	–	–	–	87.5
CCOC(=O)C1=C(c2ccccc2)N(C)C(=O)NC1c1ccc(OC(F)F)c(OC)c1 (stereo unspecified)	–	–	–	·	-4.56	–
O=C1NN(c2cccc(Br)c2)C(=O)/C1=C/c1ccc(-c2cc([N+](=O)[O-])ccc2O)o1	35	·	·	·	·	·
CCCc1[nH]n(-c2ccc(F)cc2)c(=O)c1C=Nc1ccc(C)cc1	–	–	–	–	–	–
CCc1cc2cc(C)cc(C)c2[nH]c1=S	–	·	·	–	–	–
